Assay results taken from the supplement of paper PMC4840960.
Structures can show the parent of a compound that is named as a salt. ± gives the standard deviation of the averaged measurements.

The molecules below were run on E18 rat cortical neuron-glia co-culture (assay: fiber score / MBP score (myelination specific beyond OL differentiation) (ratio); higher = more myelination-specific MBP alignment). Details: 1 µM; treatment time: 8 days (DIV5-DIV13).
Method in brief: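 Library compounds were applied at 1 or 5 µM in myelination medium, DIV5 to DIV13, to primary E18 rat cortical co-cultures grown at 20,000 cells/well in 96-well plates. After 4 % paraformaldehyde fixation and MBP/Olig2/DAPI immunostaining, four 10X fields per well in duplicate wells were scored. Each value is continuous MBP fiber length per Olig2+ nucleus divided by thresholded MBP area × intensity per Olig2+ nucleus.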

Row | SMILES | fiber score / MBP score
1 | CCOc1cc(N)c(Cl)cc1C(=O)NCC1CN(Cc2ccc(F)cc2)CCO1 (stereo not drawn) [Mosapride] | 0.736
2 | Cc1cnc(NC(=O)C2=C(O)c3ccccc3S(=O)(=O)N2C)s1 [Meloxicam] | 0.958
3 | Cc1cn([C@H]2C=C[C@@H](CO)O2)c(=O)[nH]c1=O [Stavudine] | 0.646 ± 0.15
4 | Cc1cccc(C)c1OCC(C)N (stereo not drawn) [Mexiletine] | 0.887
5 | Cc1nc(=O)c2cc(CN(C)c3ccc(C(=O)N[C@@H](CCC(=O)O)C(=O)O)s3)ccc2[nH]1 [Raltitrexed] | 1.33
6 | O=C(c1ccccc1)c1ccc2n1CCC2C(=O)O (stereo not drawn) [Ketorolac] | 0.853
7 | CC(N/C(=N\C#N)Nc1ccncc1)C(C)(C)C (stereo not drawn) [Pinacidil] | 0.981
8 | NS(=O)(=O)c1cc2c(cc1Cl)NCNS2(=O)=O [Hydrochlorothiazide] | 0.749
9 | C[C@]12C=CC(=O)C=C1CC[C@@H]1[C@@H]2C(=O)C[C@@]2(C)[C@H]1CC[C@]2(O)C(=O)CO [Prednisone] | 0.839
10 | CC(C)c1nc(CN(C)C(=O)N[C@H](C(=O)N[C@@H](Cc2ccccc2)C[C@H](O)[C@H](Cc2ccccc2)NC(=O)OCc2cncs2)C(C)C)cs1 [Ritonavir] | 0.549
11 | Nc1c2c(nc3c1CCC3)CCCC2 [Amiridine] | 0.702
12 | O=C(O)/C=C/c1ccc(Cn2ccnc2)cc1 [Ozagrel] | 0.768
13 | CC(C(=O)O)c1ccc(CC2CCCC2=O)cc1 (stereo not drawn) [loxoprofen] | 0.944
14 | COc1cc2c(cc1OC)C(=O)C(CC1CCN(Cc3ccccc3)CC1)C2 (stereo not drawn) [Donepezil] | 0.462
15 | CC(Oc1c(Cl)cccc1Cl)C1=NCCN1 (stereo not drawn) [lofexidine] | 0.929
16 | CN(C)c1ccc(O)c2c1C[C@H]1C[C@H]3[C@H](N(C)C)C(O)=C(C(N)=O)C(=O)[C@@]3(O)C(O)=C1C2=O [Minocycline] | 0.788
17 | CNCCCCOc1ccccc1Cc1ccccc1 [Bifemelane] | 0.512
18 | O=S(=O)(O)CCS [Mesna] | 0.768
19 | COc1ccc2[nH]c([S+]([O-])Cc3ncc(C)c(OC)c3C)nc2c1 (stereo not drawn) [Omeprazole] | 0.656
20 | Nc1ncnc2c1ncn2[C@@H]1O[C@H](CO)[C@@H](O)[C@@H]1O [Vidarabine] | 0.8

Row | SMILES | fiber score / MBP score
21 | Cc1cc2c(s1)Nc1ccccc1N=C2N1CCN(C)CC1 [Olanzapine] | 1.2
22 | Cn1ccnc1S [Methimazole] | 0.372
23 | CC(C)NCC(O)COc1ccc(CCOCC2CC2)cc1 (stereo not drawn) [Betaxolol] | 0.636
24 | Cc1ccnc2c1NC(=O)c1cccnc1N2C1CC1 [Nevirapine] | 0.687
25 | CCC(C)n1ncn(-c2ccc(N3CCN(c4ccc(OCC5COC(Cn6cncn6)(c6ccc(Cl)cc6Cl)O5)cc4)CC3)cc2)c1=O (stereo not drawn) [Itraconazole] | 1.21
26 | NC(Cc1cc(I)c(Oc2cc(I)c(O)c(I)c2)c(I)c1)C(=O)O (stereo not drawn) [Thyroxine] | 0.768
27 | CCN(CC)CC#CCOC(=O)C(O)(c1ccccc1)C1CCCCC1 (stereo not drawn) [Oxybutynin] | 0.964
28 | CN(C)[C@@H]1C(O)=C(C(N)=O)C(=O)[C@@]2(O)C(O)=C3C(=O)c4c(O)ccc(Cl)c4[C@@H](O)[C@H]3C[C@@H]12 [Demeclocycline] | 0.946
29 | CN(CCOc1ccc(NS(C)(=O)=O)cc1)CCc1ccc(NS(C)(=O)=O)cc1 [Dofetilide] | 1.2
30 | COc1ccc(C2CNC(=O)C2)cc1OC1CCCC1 (stereo not drawn) [Rolipram] | 0.626
31 | CN(C)CCOC(c1ccccc1)c1ccccc1 [Diphenhydramine] | 0.668
32 | Clc1cccc(Cl)c1NC1=NCCN1 [Clonidine hydrochloride] | 0.735
33 | CC(=O)O[C@H]1C[C@@H]2CC[C@@H]3[C@H](CC[C@@]4(C)[C@H]3C[C@H]([N+]3(C)CCCCC3)[C@@H]4OC(C)=O)[C@@]2(C)C[C@@H]1N1CCCCC1 [Vecuronium Bromide] | 0.647
34 | COc1ccnc(C[S+]([O-])c2nc3cc(OC(F)F)ccc3[nH]2)c1OC (stereo not drawn) [Pantoprazole] | 0.86
35 | CC(C)NCC(O)COc1ccc(COCCOC(C)C)cc1 (stereo not drawn) [Bisoprolol] | 0.546
36 | CCCCNc1cc(C(=O)O)cc(S(N)(=O)=O)c1Oc1ccccc1 [Bumetanide] | 0.846
37 | CC(=O)OCC(=O)[C@@]1(O)CC[C@H]2[C@@H]3C[C@H](C)C4=CC(=O)C=C[C@]4(C)[C@H]3[C@@H](O)C[C@@]21C [Methylprednisolone acetate] | 0.468
38 | N[C@@H]1CONC1=O [Cycloserine] | 0.562 ± 0.18
39 | CC1(C)O[C@@H]2C[C@H]3[C@@H]4C[C@H](F)C5=CC(=O)C=C[C@]5(C)[C@@]4(F)[C@@H](O)C[C@]3(C)[C@]2(C(=O)CO)O1 [Fluocinolone Acetonide] | 1.4

Same assay, conditions: 5 µM; treatment time: 8 days (DIV5-DIV13)

Row | SMILES | fiber score / MBP score
40 | CCOc1cc(N)c(Cl)cc1C(=O)NCC1CN(Cc2ccc(F)cc2)CCO1 (stereo not drawn) [Mosapride] | 0.556
41 | Cc1cnc(NC(=O)C2=C(O)c3ccccc3S(=O)(=O)N2C)s1 [Meloxicam] | 1
42 | Cc1cn([C@H]2C=C[C@@H](CO)O2)c(=O)[nH]c1=O [Stavudine] | 0.637 ± 0.27
43 | Cc1cccc(C)c1OCC(C)N (stereo not drawn) [Mexiletine] | 0.965
44 | Cc1nc(=O)c2cc(CN(C)c3ccc(C(=O)N[C@@H](CCC(=O)O)C(=O)O)s3)ccc2[nH]1 [Raltitrexed] | 1.67
45 | O=C(c1ccccc1)c1ccc2n1CCC2C(=O)O (stereo not drawn) [Ketorolac] | 1.12
46 | CC(N/C(=N\C#N)Nc1ccncc1)C(C)(C)C (stereo not drawn) [Pinacidil] | 0.451
47 | NS(=O)(=O)c1cc2c(cc1Cl)NCNS2(=O)=O [Hydrochlorothiazide] | 0.819
48 | C[C@]12C=CC(=O)C=C1CC[C@@H]1[C@@H]2C(=O)C[C@@]2(C)[C@H]1CC[C@]2(O)C(=O)CO [Prednisone] | 0.736
49 | CC(C)c1nc(CN(C)C(=O)N[C@H](C(=O)N[C@@H](Cc2ccccc2)C[C@H](O)[C@H](Cc2ccccc2)NC(=O)OCc2cncs2)C(C)C)cs1 [Ritonavir] | 0.623
50 | Nc1c2c(nc3c1CCC3)CCCC2 [Amiridine] | 0.8
51 | O=C(O)/C=C/c1ccc(Cn2ccnc2)cc1 [Ozagrel] | 1.11
52 | CC(C(=O)O)c1ccc(CC2CCCC2=O)cc1 (stereo not drawn) [loxoprofen] | 0.875
53 | COc1cc2c(cc1OC)C(=O)C(CC1CCN(Cc3ccccc3)CC1)C2 (stereo not drawn) [Donepezil] | 0.277
54 | CC(Oc1c(Cl)cccc1Cl)C1=NCCN1 (stereo not drawn) [lofexidine] | 1.1
55 | CN(C)c1ccc(O)c2c1C[C@H]1C[C@H]3[C@H](N(C)C)C(O)=C(C(N)=O)C(=O)[C@@]3(O)C(O)=C1C2=O [Minocycline] | 0.583
56 | CNCCCCOc1ccccc1Cc1ccccc1 [Bifemelane] | 0.543
57 | O=S(=O)(O)CCS [Mesna] | 0.877
58 | COc1ccc2[nH]c([S+]([O-])Cc3ncc(C)c(OC)c3C)nc2c1 (stereo not drawn) [Omeprazole] | 0.73
59 | Nc1ncnc2c1ncn2[C@@H]1O[C@H](CO)[C@@H](O)[C@@H]1O [Vidarabine] | 1.2

Row | SMILES | fiber score / MBP score
60 | Cc1cc2c(s1)Nc1ccccc1N=C2N1CCN(C)CC1 [Olanzapine] | 0.751
61 | Cn1ccnc1S [Methimazole] | 0.312
62 | CC(C)NCC(O)COc1ccc(CCOCC2CC2)cc1 (stereo not drawn) [Betaxolol] | 0.615
63 | Cc1ccnc2c1NC(=O)c1cccnc1N2C1CC1 [Nevirapine] | 0.851
64 | CCC(C)n1ncn(-c2ccc(N3CCN(c4ccc(OCC5COC(Cn6cncn6)(c6ccc(Cl)cc6Cl)O5)cc4)CC3)cc2)c1=O (stereo not drawn) [Itraconazole] | 0.918
65 | NC(Cc1cc(I)c(Oc2cc(I)c(O)c(I)c2)c(I)c1)C(=O)O (stereo not drawn) [Thyroxine] | 1.19
66 | CCN(CC)CC#CCOC(=O)C(O)(c1ccccc1)C1CCCCC1 (stereo not drawn) [Oxybutynin] | 0.547
67 | CN(C)[C@@H]1C(O)=C(C(N)=O)C(=O)[C@@]2(O)C(O)=C3C(=O)c4c(O)ccc(Cl)c4[C@@H](O)[C@H]3C[C@@H]12 [Demeclocycline] | 0.666
68 | CN(CCOc1ccc(NS(C)(=O)=O)cc1)CCc1ccc(NS(C)(=O)=O)cc1 [Dofetilide] | 0.728
69 | COc1ccc(C2CNC(=O)C2)cc1OC1CCCC1 (stereo not drawn) [Rolipram] | 0.618
70 | CN(C)CCOC(c1ccccc1)c1ccccc1 [Diphenhydramine] | 0.525
71 | Clc1cccc(Cl)c1NC1=NCCN1 [Clonidine hydrochloride] | 0.879
72 | CC(=O)O[C@H]1C[C@@H]2CC[C@@H]3[C@H](CC[C@@]4(C)[C@H]3C[C@H]([N+]3(C)CCCCC3)[C@@H]4OC(C)=O)[C@@]2(C)C[C@@H]1N1CCCCC1 [Vecuronium Bromide] | 0.791
73 | COc1ccnc(C[S+]([O-])c2nc3cc(OC(F)F)ccc3[nH]2)c1OC (stereo not drawn) [Pantoprazole] | 0.933
74 | CC(C)NCC(O)COc1ccc(COCCOC(C)C)cc1 (stereo not drawn) [Bisoprolol] | 0.728
75 | CCCCNc1cc(C(=O)O)cc(S(N)(=O)=O)c1Oc1ccccc1 [Bumetanide] | 0.859
76 | CC(=O)OCC(=O)[C@@]1(O)CC[C@H]2[C@@H]3C[C@H](C)C4=CC(=O)C=C[C@]4(C)[C@H]3[C@@H](O)C[C@@]21C [Methylprednisolone acetate] | 0.413
77 | N[C@@H]1CONC1=O [Cycloserine] | 0.637
78 | CC1(C)O[C@@H]2C[C@H]3[C@@H]4C[C@H](F)C5=CC(=O)C=C[C@]5(C)[C@@]4(F)[C@@H](O)C[C@]3(C)[C@]2(C(=O)CO)O1 [Fluocinolone Acetonide] | 0.825
